# Measured values as given in PubChem BioAssay.
# A number with no mark means an inactive call. Entries that show only a call come without a potency. For part of these data: Potency and affinity values are given separately. Active and inactive are the calls of the source. Unless noted, the rule behind the calls is not given here.
# How the values were obtained:
# [1] = antimalarial activity against Dd2 strain (AID 2302;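 active = growth inhibition above 50% at the single 2 µM test dose, taken to imply half-maximal potency below 2 µM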); conditions: P. falciparum Dd2 in RBCs, LDH growth readout, 72 h; at 2 µM; stronger effect = higher value
# [2] = biological target: L-lactate dehydrogenase (Plasmodium falciparum (isolate CDC / Honduras)) (UniProt Q27743); test: PfLDH activity inhibition – cell lysate, 3D7 strain, counter-screen for P. falciparum growth inhibition project (AID 2304); conditions: P. falciparum 3D7 crude extract, LDH APAD/NBT absorbance; at 2 µM; stronger effect = higher value
# [3] = inhibition of 3D7 malaria parasite growth – strain 3D7 (AID 2306); conditions: P. falciparum 3D7 erythrocytic growth, LDH absorbance, 72 h; at 2 µM; stronger effect = higher value
# [4] = biological target: Calcium-dependent protein kinase 1 (Plasmodium falciparum (isolate 3D7)) (UniProt P62344); test: PfCDPK1 kinase inhibitors, biochemical, TCAMS library (AID 1159585; cut-off not given, nearly all actives have IC50 up to about 0.98 µM;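 note: inhibitors leave more ATP so luminescence rises with inhibition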); conditions: recombinant PfCDPK1, Kinase-Glo ATP depletion luminescence
# [5] = biological target: Plasmodium falciparum protein kinase 6 (PK6, PF3D7_1337100) (UniProt Q8IDW1); test: PfPK6 kinase inhibitors, biochemical, TCAMS library (AID 1159586); conditions: recombinant PfPK6, Kinase-Glo ATP depletion luminescence
# [6] = biological target: Protein kinase 7 (PK7), Plasmodium falciparum 3D7 (PF3D7_0213400) (UniProt Q7YTF7); test: inhibition of Plasmodium PK7 catalytic activity – biochemical, TCAMS antimalarial set, Kinase-Glo luminescence (AID 1159587); conditions: recombinant PfPK7, Kinase-Glo ATP depletion luminescence
# [7] = biological target: Calcium-dependent protein kinase 4 (Plasmodium falciparum (isolate 3D7)) (UniProt Q8IBS5); test: PfCDPK4 kinase inhibitors, biochemical, TCAMS library (AID 1159588; cut-off not given, nearly all actives have IC50 up to about 0.91 µM); conditions: recombinant PfCDPK4, Kinase-Glo ATP depletion luminescence
# Calcium-dependent protein kinase 4 (Plasmodium falciparum (isolate 3D7)), sequence (Q8IBS5 whole entry, looked up): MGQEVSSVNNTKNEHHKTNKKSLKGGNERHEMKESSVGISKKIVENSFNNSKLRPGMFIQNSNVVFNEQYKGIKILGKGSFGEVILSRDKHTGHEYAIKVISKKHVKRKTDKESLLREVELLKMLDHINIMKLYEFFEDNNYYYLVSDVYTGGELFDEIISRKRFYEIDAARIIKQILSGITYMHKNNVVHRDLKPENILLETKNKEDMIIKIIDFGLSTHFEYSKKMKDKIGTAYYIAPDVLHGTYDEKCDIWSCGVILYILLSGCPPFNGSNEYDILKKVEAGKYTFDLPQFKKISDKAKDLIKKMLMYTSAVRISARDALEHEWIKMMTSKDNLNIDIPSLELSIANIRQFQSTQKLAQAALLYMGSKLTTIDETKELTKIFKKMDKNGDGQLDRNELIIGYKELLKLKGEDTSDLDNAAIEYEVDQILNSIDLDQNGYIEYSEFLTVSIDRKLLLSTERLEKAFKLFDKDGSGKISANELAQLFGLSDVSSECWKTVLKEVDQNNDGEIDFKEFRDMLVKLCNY
# L-lactate dehydrogenase (Plasmodium falciparum (isolate CDC / Honduras)), sequence (Q27743 whole entry, looked up): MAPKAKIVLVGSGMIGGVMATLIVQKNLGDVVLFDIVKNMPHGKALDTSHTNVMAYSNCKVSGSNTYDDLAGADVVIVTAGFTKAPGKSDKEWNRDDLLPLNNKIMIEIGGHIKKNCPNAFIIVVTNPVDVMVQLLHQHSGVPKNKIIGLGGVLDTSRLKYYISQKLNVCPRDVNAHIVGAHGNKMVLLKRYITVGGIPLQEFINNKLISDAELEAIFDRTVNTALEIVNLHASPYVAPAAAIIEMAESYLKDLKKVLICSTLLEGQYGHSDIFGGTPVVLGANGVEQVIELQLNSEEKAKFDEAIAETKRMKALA
# Plasmodium falciparum protein kinase 6 (PK6, PF3D7_1337100), sequence (Q8IDW1 1-305): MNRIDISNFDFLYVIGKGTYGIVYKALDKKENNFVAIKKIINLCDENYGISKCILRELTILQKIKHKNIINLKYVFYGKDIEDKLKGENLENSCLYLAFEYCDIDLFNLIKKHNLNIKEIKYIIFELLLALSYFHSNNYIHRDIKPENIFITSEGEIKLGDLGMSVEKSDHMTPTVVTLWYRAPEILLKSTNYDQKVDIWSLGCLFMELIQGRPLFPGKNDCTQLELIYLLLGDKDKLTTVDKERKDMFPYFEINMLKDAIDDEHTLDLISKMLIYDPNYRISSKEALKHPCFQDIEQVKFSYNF
# Protein kinase 7 (PK7), Plasmodium falciparum 3D7 (PF3D7_0213400), sequence (Q7YTF7 1-343): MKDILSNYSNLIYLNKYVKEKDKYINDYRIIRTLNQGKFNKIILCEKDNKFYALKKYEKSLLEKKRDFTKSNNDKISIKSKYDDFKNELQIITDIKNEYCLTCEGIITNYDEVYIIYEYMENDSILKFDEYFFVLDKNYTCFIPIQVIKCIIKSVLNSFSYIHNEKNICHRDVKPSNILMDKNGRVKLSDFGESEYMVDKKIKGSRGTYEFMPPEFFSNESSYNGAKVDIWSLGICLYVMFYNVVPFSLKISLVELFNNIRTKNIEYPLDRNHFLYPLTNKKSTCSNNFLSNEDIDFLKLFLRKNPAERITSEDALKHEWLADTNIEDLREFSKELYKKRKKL
# Calcium-dependent protein kinase 1 (Plasmodium falciparum (isolate 3D7)), sequence (P62344 whole entry, looked up): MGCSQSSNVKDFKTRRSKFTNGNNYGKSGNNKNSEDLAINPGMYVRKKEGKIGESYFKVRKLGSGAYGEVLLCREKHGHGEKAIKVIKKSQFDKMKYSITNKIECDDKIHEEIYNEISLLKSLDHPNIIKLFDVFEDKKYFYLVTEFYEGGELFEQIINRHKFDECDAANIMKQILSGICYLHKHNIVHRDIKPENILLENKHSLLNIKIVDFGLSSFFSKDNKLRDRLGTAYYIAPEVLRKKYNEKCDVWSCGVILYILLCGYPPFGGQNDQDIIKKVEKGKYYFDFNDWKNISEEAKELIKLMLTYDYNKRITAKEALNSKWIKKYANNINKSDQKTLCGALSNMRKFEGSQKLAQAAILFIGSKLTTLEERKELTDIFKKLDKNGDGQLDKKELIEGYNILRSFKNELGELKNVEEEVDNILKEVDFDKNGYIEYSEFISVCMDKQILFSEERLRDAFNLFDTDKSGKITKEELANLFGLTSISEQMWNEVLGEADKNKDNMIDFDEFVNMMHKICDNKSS
SMILES,growth inhibition [1],inhibition [2],growth inhibition [3],outcome [4],outcome [5],outcome [6],outcome [7]
CN=C(N)c1ccc(NC(=O)C=Cc2ccc(C(=O)Nc3ccc(C(N)=NC)cc3)cc2)cc1,100% (active),1%,97% (active),inactive,inactive,inactive,inactive
Nc1ncc(-c2ccc(F)c(Cl)c2)c(N)n1,-2%,5%,83% (active),inactive,inactive,inactive,inactive
Cc1[nH]c(C)c(-c2ccc(Oc3cccc(OC(F)(F)F)c3)cc2)c(=O)c1Br,96% (active),-7%,100% (active),inactive,inactive,inactive,inactive
Cc1[nH]c(C)c(-c2ccc(Oc3ccc(Cl)cc3)c(Cl)c2)c(=O)c1Br,96% (active),-1%,97% (active),inactive,inactive,inactive,inactive
CC(CO)(CO)NCc1cc2ccc3ccsc3c2c2ccccc12,98% (active),2%,96% (active),inactive,inactive,inactive,inactive
Cc1[nH]c(C)c(-c2ccc(Sc3ccc(Cl)cc3)cc2)c(=O)c1Br,97% (active),0%,98% (active),inactive,inactive,inactive,inactive
CCCOc1ccc(CNCCCCCCNCc2ccc(OCCC)c3ccccc23)c2ccccc12,96% (active),-2%,101% (active),inactive,inactive,inactive,inactive
Cc1[nH]c(C)c(-c2ccc(Oc3ccc(Cl)cc3)cc2)c(=O)c1Cl,16%,-3%,91% (active),inactive,inactive,inactive,inactive
N=C(N)c1ccc2[nH]c(-c3cc4cc(C(=N)N)ccc4o3)cc2c1,87% (active),5%,94% (active),inactive,inactive,inactive,inactive
CCOc1cc(Cc2cnc(N)nc2N)ccc1OC,-4%,-1%,88% (active),inactive,inactive,inactive,inactive
CCC(=C(CC)c1ccc(O)c(CNC2CCCCC2)c1)c1ccc(O)c(CNC2CCCCC2)c1,100% (active),-1%,100% (active),inactive,inactive,inactive,inactive
Cc1[nH]c(C)c(-c2ccc(Cl)cc2)c(=O)c1I,96% (active),-5%,93% (active),inactive,inactive,inactive,inactive
Nc1nc(N)c2c3c(ccc2n1)NCCC3,-10%,-3%,97% (active),inactive,inactive,inactive,inactive
CCCOc1cc2c(cc1OCCC)C(C=Cc1ccc(Cl)cc1Cl)=NC(C)C2 (stereo unspecified),75% (active),-5%,90% (active),inactive,inactive,inactive,inactive
CC(=O)Oc1c(Cl)c(C)nc(C)c1-c1ccc(Oc2ccc(OC(F)(F)F)cc2)cc1,98% (active),5%,97% (active),inactive,inactive,inactive,inactive
COc1ccc(Cc2c(Cl)nc3nc(N)nc(N)c3c2C)c(OC)c1OC,-3%,-2%,98% (active),inactive,inactive,inactive,inactive
CN(Cc1cnc2nc(N)nc(N)c2n1)c1ccc(C(=O)N[C@H](CCC(=O)OC(C)(C)C)C(=O)N[C@@H](CCC(=O)OC(C)(C)C)C(=O)OC(C)(C)C)cc1,1%,-6%,85% (active),inactive,inactive,inactive,inactive
c1ccc2c(c1)cc(CNCCCN1CCN(CCCNCc3cc4ccccc4c4ccccc34)CC1)c1ccccc12,98% (active),2%,101% (active),inactive,inactive,inactive,inactive
Cc1nc2ccc(S(=O)(=O)Nc3ccc(C(=O)N[C@@H](CCC(=O)O)C(=O)O)cc3)cc2c(=O)[nH]1,2%,7%,94% (active),inactive,inactive,inactive,inactive
CCN(CC)c1ccc2nc(N)nc(N)c2c1,-2%,2%,93% (active),inactive,inactive,inactive,inactive
Clc1ccc(CNCCCCCCCNCc2ccc(Cl)c(Cl)c2)cc1Cl,49%,-7%,99% (active),inactive,inactive,inactive,inactive
Nc1nc(N)c2cc(Cc3ccccc3Cl)cnc2n1,-2%,4%,93% (active),inactive,inactive,inactive,inactive
Nc1nc(N)c(-c2ccccc2)c(=O)[nH]1,-5%,0%,83% (active),inactive,inactive,inactive,inactive
CC(=NNC(=S)NCc1ccco1)c1ccccn1,100% (active),-6%,99% (active),inactive,inactive,inactive,inactive

SMILES,growth inhibition [1],inhibition [2],growth inhibition [3],outcome [4],outcome [5],outcome [6],outcome [7]
CCN(c1ccc(O)c(CN2CCCCC2)c1)c1ccc([N+](=O)[O-])cn1,64% (active),2%,94% (active),inactive,inactive,inactive,inactive
CC1CCN(Cc2c(O)ccc3c(CN4CCC(C)CC4)c(O)ccc23)CC1,86% (active),-3%,102% (active),inactive,inactive,inactive,inactive
Nc1nc(N)c2c(ccc3[nH]c(-c4ccccc4Cl)nc32)n1,101% (active),-1%,101% (active),inactive,inactive,inactive,inactive
COCCOCCOCCn1ccc2c3c(N)nc(N)nc3ccc21,0%,-10%,97% (active),inactive,inactive,inactive,inactive
CC(=NNc1nc2ccccc2s1)c1ccccn1,47%,-2%,88% (active),inactive,inactive,inactive,inactive
C=CCOc1ccc(Cc2cnc(N)nc2N)cc1CCC,-1%,-1%,93% (active),inactive,inactive,inactive,inactive
COc1cccc(Cn2ccc3c4c(N)nc(N)nc4ccc32)c1,96% (active),-2%,99% (active),inactive,inactive,inactive,inactive
Cc1cc(=O)c(-c2ccc(OCc3ccc(Cl)cc3)cc2)c(C)[nH]1,76% (active),-1%,93% (active),inactive,inactive,inactive,inactive
Cc1nc(NCc2ccccc2)cc(Nc2cc(NCc3ccccc3)nc(C)n2)n1,32%,8%,90% (active),inactive,inactive,inactive,inactive
NC(N)=NC(=O)Nc1cc(Br)c(Cl)c(C(F)(F)F)c1,91% (active),0%,101% (active),inactive,inactive,inactive,inactive
CC(C)c1ccc2c(c1)C(=O)c1ccc(C(=O)O)cc1S2(=O)=O,83% (active),-4%,93% (active),inactive,inactive,inactive,inactive
CCN(CC)CCCN(CCCN(CC)CC)c1cc(C)nc(Nc2ccc(Br)cc2)n1,40%,6%,101% (active),inactive,inactive,inactive,inactive
CCCCCCCN(Cc1ccc(OC(C)(C)C(=O)OCC)cc1)C(=O)Nc1ccc(Cl)cc1OCC,89% (active),1%,95% (active),inactive,inactive,inactive,inactive
Cc1nc2nc(N)nc(N)c2c(C)c1Cc1ccc(N)cc1,-2%,-4%,97% (active),inactive,inactive,inactive,inactive
Cc1nc(C)c(-c2ccc(Oc3ccc(OC(F)(F)F)cc3)cc2)c(OC(=O)c2ccccc2)c1Cl,97% (active),2%,97% (active),inactive,inactive,inactive,inactive
CCc1nc(N)nc(N)c1-c1ccc2c(c1)CCCC2,-5%,-5%,95% (active),inactive,inactive,inactive,inactive
Cc1[nH]c(C)c(-c2ccc(Oc3cc(Cl)cc(Cl)c3)cc2)c(=O)c1Cl,96% (active),-7%,96% (active),inactive,inactive,inactive,inactive
COc1ccc2c(c1CCNCCCCNCCc1c(OC)ccc3c1CCCC3)CCCC2,25%,7%,101% (active),inactive,inactive,inactive,inactive
COc1ccccc1-c1nc2c(ccc3nc(N)nc(N)c32)[nH]1,93% (active),2%,101% (active),inactive,inactive,inactive,inactive
CC(C)C(=O)Nc1c(F)cc(F)cc1CCc1ccc(O)cc1,91% (active),2%,90% (active),inactive,inactive,inactive,inactive
CCCN(c1ccc(O)c(CN2CCCCC2)c1)c1ccc([N+](=O)[O-])cn1,96% (active),4%,99% (active),inactive,inactive,inactive,inactive
CCCCN(CCCC)CCCN(CCCN(CCCC)CCCC)c1cc(C)nc(Nc2ccc(Cl)cc2)n1,99% (active),0%,101% (active),inactive,inactive,inactive,inactive
Nc1nc(N)c2c(ccc3c2cnn3Cc2cccnc2)n1,96% (active),0%,95% (active),inactive,inactive,inactive,inactive
Nc1nc(N)c2c(Sc3ccccc3)cccc2n1,0%,-5%,97% (active),inactive,inactive,inactive,inactive
